Assay results published in the supplement of paper PMC10646978.
± gives the standard deviation.

How the values were obtained:
Conditions in all cases: modulator concentration 10 µM
[1] = system: RAW-Dual (murine macrophage reporter line); assay: NF-kB reporter (SEAP) activity fold change vs agonist alone; higher = enhanced NF-kB activity
In short: (§1)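 Compound reached 10 μM final in each well by pin transfer, onto RAW-Dual murine macrophage reporter cells seeded at 50 000 per well in 384-well plates. After 1 hour at 37 °C, the cells were stimulated overnight with a PRR agonist. SEAP in the supernatant was read with QUANTI-Blue at 620 nm absorbance for NF-κB, and Lucia luciferase was read with QUANTI-Luc luminescence for IRF. Each signal was turned into fold change against the mean agonist-only control on the same plate, and two replicate plates were averaged with propagated errors.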

[2] = system: RAW-Dual (murine macrophage reporter line); assay: IRF reporter (Lucia luciferase) activity fold change vs agonist alone; higher = enhanced IRF activity
In short: as §1

[3] = system: RAW-Dual (murine macrophage reporter line); assay: viability score (confluency relative to resting cells, overnight) (fraction); higher = more viable, active = viable (0.7 or more)
In short: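 A compound met the cutoff when both of two confluency masks exceeded 70% of resting cells. Those masks were made with IncuCyte software from IncuCyte images of RAW-Dual macrophages treated overnight at 10 μM final. This is the basis of the viability score, which is confluency relative to resting cells.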

[4] = agonist: CpG ODN 1826 0.5 ug/mL

SMILES | NF-kB reporter [1, 4] | NF-kB reporter ([1]; agonist: LPS 0.1 ug/mL) | NF-kB reporter ([1]; agonist: MPLA […]) | IRF reporter ([2]; agonist: 3'3'-cGAMP 10 ug/mL) | IRF reporter ([2]; agonist: LPS 0.1 ug/mL) | IRF reporter ([2]; agonist: MPLA […]) | viability score [3]
C=C1C(=O)OC2CC3(C)CCCC(C)C3=CC12 (stereo unspecified) | 0.85 ± 0.054 | 0.72 ± 0.068 | 0.685 ± 0.06 | 0.0319 ± 0.0039 | 0.738 ± 0.059 | 0.839 ± 0.15 | 0.73 (active)
CCOC(=O)C1=C(CC)NC2=C(C(=O)CCC2)C1c1ccccc1I (stereo unspecified) | 0.996 ± 0.11 | 1.02 ± 0.13 | 0.982 ± 0.1 | 0.921 ± 0.032 | 1.27 ± 0.16 | 1.05 ± 0.19 | 0.975 (active)
CN1CCN(CCOc2cc(OC3CCOCC3)c3c(Nc4c(Cl)ccc5c4OCO5)ncnc3c2)CC1 | 0.135 ± 0.02 | 1.48 ± 0.29 | 1.99 ± 0.11 | 0.395 ± 0.012 | 0.597 ± 0.13 | 0.983 ± 0.17 | 0.886 (active)
C=CCN1C(=O)C(=C2SC(=S)N(C)C2=O)c2ccccc21 | 0.76 ± 0.072 | 0.833 ± 0.085 | 1.03 ± 0.12 | 0.971 ± 0.05 | 1.33 ± 0.078 | 1.42 ± 0.15 | 0.997 (active)
O=C(O)c1cc(O)ccc1O | 0.972 ± 0.11 | 1.03 ± 0.055 | 0.977 ± 0.023 | 1.03 ± 0.078 | 0.969 ± 0.032 | 0.932 ± 0.11 | 0.996 (active)
Cn1c(=O)cc(N2CCC[C@@H](N)C2)n(Cc2cc(F)ccc2C#N)c1=O.O=C(O)CCC(=O)O | 0.0816 ± 0.0048 | 0.119 ± 0.014 | 0.376 ± 0.039 | 0.0243 ± 0.0016 | 0.262 ± 0.076 | 0.205 ± 0.069 | 0.128 (inactive)
CCN(CC)c1ccc(C=NNc2cc(N3CCOCC3)nc(N3CCOCC3)n2)cc1 | 0.894 ± 0.096 | 1.03 ± 0.11 | 0.994 ± 0.1 | 0.458 ± 0.07 | 1.28 ± 0.23 | 1.25 ± 0.17 | 0.994 (active)
CC(=O)C(C(=O)Nc1ccc(F)cc1)C(c1ccc(Cl)cc1Cl)C(C#N)C#N (stereo unspecified) | 0.894 ± 0.054 | 0.93 ± 0.057 | 0.915 ± 0.093 | 0.903 ± 0.04 | 1.1 ± 0.075 | 1.02 ± 0.26 | 1.01 (active)
Cc1cnc2c(c1SCC(=O)N1CCc3ccccc31)c(=O)n(C)c(=O)n2C | 1.01 ± 0.057 | 1.22 ± 0.18 | 0.916 ± 0.069 | 1.01 ± 0.051 | 1.17 ± 0.15 | 1.14 ± 0.25 | 1.01 (active)
O=C(O)CCCNCP(=O)(O)CCc1ccccc1 | 0.97 ± 0.099 | 0.91 ± 0.093 | 0.881 ± 0.083 | 0.964 ± 0.048 | 0.989 ± 0.14 | 0.963 ± 0.19 | 1.03 (active)
C1N2CN3CN1CN(C2)C3 | 1.07 ± 0.085 | 1.04 ± 0.054 | 1.03 ± 0.033 | 0.961 ± 0.055 | 0.958 ± 0.092 | 0.949 ± 0.076 | 1 (active)
Cc1ccc(OCCCOc2cccc3cccnc23)c(Cl)c1 | 0.808 ± 0.076 | 1.02 ± 0.056 | 0.877 ± 0.057 | 0.947 ± 0.077 | 1.32 ± 0.14 | 1.05 ± 0.076 | 1.01 (active)
COc1cc2nc(N3CCN(C(=O)c4ccco4)CC3)nc(N)c2cc1OC.Cl | 0.888 ± 0.21 | 1.12 ± 0.056 | 0.953 ± 0.079 | 0.9 ± 0.032 | 1.22 ± 0.14 | 1.33 ± 0.2 | 1 (active)
